Laboratory results reported in PubChem BioAssay AID743269 (The Scripps Research Institute Molecular Screening Center, 2014).
In all, about 370,000 compounds went through this assay and about 2,400 (0.65%) were called active. The entries come from a sample that favours actives as a whole. Unmarked numbers belong to inactive results.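 How the source made its calls: active means inhibition above the screen-wide mean plus 3 SD (cut at about 13% in these data); inactive means the rest.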

These compounds were tested on HIV-1 integrase (with human LEDGF/p75) (assay: blockers of LEDGF/p75-dependent integrase strand transfer – biochemical, TR-FRET, high throughput, primary screen (AID 743269;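 further: signal is the Cy5 over europium emission ratio at 671 and 618 nm; 0% = plate median of compound wells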)). Settings: TR-FRET IN-LEDGF/p75 DNA integration, Eu/Cy5; at 3.7 µM; hits give high values.
`COC(=O)C1=C(C)N(C)C(=O)NC1c1ccc([N+](=O)[O-])o1` (stereo not given) was tested, and the inhibition was 46.5% (active). `CC(=O)C1(C(=O)Nc2nccs2)CC(c2ccccc2C(F)(F)F)=NO1` (stereo not given) gave an inhibition of 1.17%. `CC(=O)Nc1ccc(C(=O)OCC(=O)Nc2ccc([N+](=O)[O-])cc2C(F)(F)F)cc1` gave an inhibition of 1.78%. `CCCC[C@H]1C2CC(OC(=O)NCc3ccccc3)C(C2)[C@H]2CCCCN21` (stereo not given in full) gave an inhibition of -3.96%. For `COC(CNC(=O)[C@H](Cc1ccccc1)NC1(C(=O)NC2CCCCC2)CCCCC1)OC`, the inhibition was 2.51%. With `CCOC(=O)c1cccc(NC(=O)CN(C)S(=O)(=O)c2ccc(-c3cocn3)s2)c1` the inhibition was 2.14%. `Cc1ccc(CSc2nnc(SCC(=O)NN=Cc3cc(Br)ccc3F)s2)cc1` was tested, and the inhibition was 3.4%. `Cc1ccccc1CN1CCCCC(NC(=O)c2cccc(C#N)c2)C1=O` (stereo not given) was tested, and the inhibition was -3.73%. With `FC(F)(F)c1cccc(Cn2ccc3ccc(-c4ccc5ccn(Cc6ccccc6)c5c4)cc32)c1` the inhibition was 3.37%. `COC(=O)C1CN(CC(C)C)CCS(=O)(=O)N1Cc1ccc(F)cc1` (stereo not given) was tested, and the inhibition was -4.4%. In the case of `COCc1cc(C)nc2sc3c(=O)n(-c4cccc5ccccc45)nnc3c12`, the inhibition is reported as 18.6% (active). With `C[C@H](C(=O)N(C)c1ccccc1)[C@@H](O)c1ccc2ccccc2c1` the inhibition was -3.07%. With `Cc1ccc(S(=O)(=O)N(C)C)cc1NC(=O)COC(=O)C1COc2ccccc2O1` (stereo not given) the inhibition was 1.74%. In the case of `CCOC(=O)c1ccc(Nc2cc3ccccc3c(=O)[nH]2)cc1`, the inhibition is reported as 15.5% (active). `O=S(=O)(c1cc(Cl)ccc1Cl)N1CCN(Cc2ccco2)CC1` showed an inhibition of -3.53%. `Cc1sc2nc(SCC(N)=O)n(C)c(=O)c2c1C` gave an inhibition of 1.58%. For `COc1cc(-c2nnc(NC(=O)CS(=O)(=O)c3ccc(Cl)cc3)o2)cc(OC)c1OC`, the inhibition was 15.4% (active). For `COC(=O)[C@]12C[C@H](CC(=O)NCc3ccccc3)C(=O)N(CCc3ccc(OC)c(OC)c3)C1=C[C@H](C(C)(C)C)O[C@@H]2C`, the inhibition was -2.49%. `COCCCNC(=O)C[C@H]1C[C@@]2(C(=O)OC)C(=C[C@H](C(C)(C)C)O[C@@H]2C)N(Cc2ccc(Cl)cc2Cl)C1=O` was tested, and the inhibition was 2.76%. With `COC(=O)[C@H](C(C)C)N1CCc2nnn(Cc3ccc(C)cc3)c2-c2ccccc2S1(=O)=O` the inhibition was 0.15%. For `COc1ccc2c(C(C)c3ccc(N)cc3)cn(C)c2c1` (stereo not given), the inhibition was 3.86%. Compound `COc1ccc(C2Nc3ccccc3C(=O)N2Cc2cccs2)cc1COc1c(C)cccc1C` (stereo not given) has an inhibition of -0.72%. `O=C(O)CCC(=O)Nc1ccc(N2CCOCC2)cc1` was tested, and the inhibition was 17.1% (active). Compound `NS(=O)(=O)c1cccc(NC(=O)COC(=O)/C=C/c2ccco2)c1` has an inhibition of -1.8%. `Cc1ccc(-c2nnc(SCC(=O)Nc3ccc(Oc4ccccc4)cc3)n2Cc2ccco2)cc1` gave an inhibition of -1.74%. Compound `Cc1ccc(OCc2nnc(SC/C=C/c3ccccc3)n2Cc2ccco2)cc1` has an inhibition of 1.59%. Work on `CC(c1ccc(N)cc1)c1cn(C)c2ccccc12` (stereo not given) yielded an inhibition of -3.68%. In the case of `CN(C)/C=C/C(=O)c1cnc2sccn2c1=O`, the inhibition is reported as 16.3% (active). With `O=C(NCc1ccccn1)c1cnc2sccn2c1=O` the inhibition was 3.23%. With `COc1ccc(OC)c(NC(=O)CSc2nc(-c3ccccc3)cc(=O)[nH]2)c1` the inhibition was 2.74%. `O=S1(=O)c2ccc(Br)cc2OC[C@@H](Cc2ccccc2)N1Cc1cn(Cc2ccco2)nn1` was tested, and the inhibition was 5.73%. In the case of `CCn1c(=O)n2n(c1=O)[C@@]1(C=C3CCCC[C@H]32)N=C(NC(=O)c2ccccc2)N(Cc2ccccc2)[C@H]1Cc1ccccc1`, the inhibition is reported as 2.19%. Work on `COc1ccc(CN2CCN(Cc3cn(C)nc3-c3ccccc3)CC2CCO)c(C)c1C` (stereo not given) yielded an inhibition of 3.11%. `CCOC(=O)CN1C(=O)C(O)(CC(=O)c2ccccn2)c2ccccc21` (stereo not given) gave an inhibition of 3.17%. `Cc1cc(C)cc(C(=O)NC(=S)Nc2ccc3[nH]c(=O)[nH]c3c2)c1` showed an inhibition of 3.15%. `Cc1cc([N+](=O)[O-])c(NC2CCCCC2)c([N+](=O)[O-])c1` was tested, and the inhibition was 0.17%. `CN(CC(=O)Nc1ccc(S(=O)(=O)N2CCCC2)cc1)Cc1ccc(Cl)c(Cl)c1` was tested, and the inhibition was 30.4% (active). `COc1cc(/C=C2\CCCc3c2nc2ccccc2c3C(=O)O)cc(Cl)c1O` was tested, and the inhibition was 30.4% (active). `O=C(NC1CCC1)c1ccc(C#CC2CC2)cn1` was tested, and the inhibition was 0.75%. `C#CCNC(=O)C[C@H]1C[C@@]2(C(=O)OC)C(=C[C@H](C(C)C)O[C@@H]2C2CC2)N(Cc2ccco2)C1=O` gave an inhibition of 0.25%. Work on `CCCn1c(C)cc(-c2csc(NC(=O)CCc3nc4ccccc4c(=O)[nH]3)n2)c1C` yielded an inhibition of 5.25%. With `CCCCCN1CCCCC(NC(=O)C(C)CCC)C1=O` (stereo not given) the inhibition was -0.51%. For `Cc1ccc(-n2c(SCC(=O)Nc3ccc(S(=O)(=O)Nc4nccs4)cc3)nnc2-c2cccnc2)cc1`, the inhibition was 8.17%. Work on `Cc1sc2ncnc(SCC(=O)Nc3ccc(CN4CCCC4)cc3)c2c1C` yielded an inhibition of -2.64%. With `C[C@@H]1CN([C@@H](C)CO)C(=O)c2cccc(NC(=O)Nc3cccc4ccccc34)c2O[C@H]1CN(C)S(=O)(=O)c1ccccc1F` the inhibition was 3.05%. Work on `CC(C)(C)OC(=O)NCCc1ccccc1/C=C/S(=O)(=O)NCc1ccc(F)cc1` yielded an inhibition of -1.63%. Compound `Nn1c(SCC(=O)Nc2ccc(S(N)(=O)=O)cc2)nnc1-c1n[nH]c2c1CCC2` has an inhibition of 5.06%. For `C=C(C)C#CC(Cc1ccccc1)NCC1CC1` (stereo not given), the inhibition was -6.26%. `CCc1cc2c(NC3CCCC3)ncnc2s1` gave an inhibition of -1.83%. For `COc1ccc(C(=O)OCCN(C)C2CN(Cc3cn(Cc4cccc(C)c4)nn3)S(=O)(=O)C2)cc1OC` (stereo not given), the inhibition was 4.74%. In the case of `CC1(C(=O)NS(=O)(=O)c2ccccc2)CCN1C(=O)Cc1ccc(-c2ccccc2)cc1` (stereo not given), the inhibition is reported as 19.2% (active). `CN(CCc1ccccc1)C(=O)Cn1nc(-c2ccccc2)ccc1=O` was tested, and the inhibition was -1.71%. For `NC1=CC(=O)C(=O)c2cccnc21`, the inhibition was 40% (active). In the case of `Cn1ccc(=Nc2ccc(NC(=O)c3ccc(N=c4ccn(C)c5ccc([N+](=O)[O-])cc45)cc3)cc2)cc1`, the inhibition is reported as 19.9% (active). With `N#CCC[C@H]1CC[C@]2(CCCN(Cc3ccc(Cl)cc3)C2)O1` the inhibition was 0.5%. With `CCOC(=O)C(=O)N(Cc1ccccc1)c1ccccc1C(=O)Nc1cc(OC)ccc1OC` the inhibition was 0.37%. `CCOCCOC(=O)C1=C(C)N(C)C(=O)NC1c1ccccc1F` (stereo not given) gave an inhibition of -1.24%. `COc1ccc(NC(=O)N2CCCC2C(=O)NCc2ccccc2Cl)cc1` (stereo not given) gave an inhibition of -4.21%. Compound `C=CCN1C(=O)[C@@H](CC(=O)N2CCN(C(=O)OCC)CC2)[C@]2(C(=O)OCC)CCCCC/C=C/12` has an inhibition of -0.68%. `COc1ccc(C(=O)/C=C/c2ccc(-c3ccccc3)cc2)cc1CSCC(=O)O` was tested, and the inhibition was 13.5% (active). Compound `O=C(C1CCN(S(=O)(=O)c2ccccc2)CC1)N1CCN(C2CCCCC2)CC1` has an inhibition of -2.53%. For `CN(Cc1ccc(F)cc1)C(=O)CN1C(=O)c2ccccc2S1(=O)=O`, the inhibition was 18% (active). `Cc1c(C(C)c2ccccc2O)[nH]c2ccccc12` (stereo not given) gave an inhibition of -2.27%. With `O=C(NCc1cccs1)C1CCCN(S(=O)(=O)c2ccc([N+](=O)[O-])cc2)C1` (stereo not given) the inhibition was 4.07%. Work on `COC(=O)C1CN(CC(C)C)CCS(=O)(=O)N1Cc1ccc(C)cc1` (stereo not given) yielded an inhibition of 1.62%. `O=C(Nc1cccc2c1CCCC2)C1CCN(C(=O)NC2CCCCC2)CC1` showed an inhibition of -1.21%. `CN1C(=O)c2cc(NS(C)(=O)=O)ccc2OC[C@@H]2O[C@@H](CC(=O)NCc3ccc(-c4ccccc4)cc3)CC[C@H]21` showed an inhibition of 0.81%. With `Cc1ccccc1NCC(=O)N/N=C\c1ccc([N+](=O)[O-])s1` the inhibition was 19.6% (active). For `CCOc1c(Br)cc(/C=C2\C(=O)N(CCC#N)N=C2C)cc1OC`, the inhibition was 36% (active). For `COc1c(O)cc2oc(-c3ccc(O)c(O)c3)cc(=O)c2c1O`, the inhibition was 34.7% (active). Work on `CC1CCN(C(=O)COC(=O)CCC(=O)c2cccs2)CC1` yielded an inhibition of 0.03%. In the case of `CCOC(=O)c1cnc2sccn2c1=O`, the inhibition is reported as 2.78%. With `Cc1ccc(C)c(OCCC(=O)OCC(=O)N2CCN(c3ccccc3)CC2)c1` the inhibition was -9.14%. `COCCn1nnnc1C(c1ccccc1Cl)N1CCN(c2ccccc2OC)CC1` (stereo not given) was tested, and the inhibition was -2.12%. In the case of `CCc1ccccc1NC(=O)CSc1nnc(-c2cccs2)o1`, the inhibition is reported as 1.45%. For `O=C1OC(NC(=O)c2ccccc2)C(N2CCOCC2)=C1Cl` (stereo not given), the inhibition was 1.92%. `Nc1ccc2nc3c(=O)[nH]c(=S)[nH]c3nc2c1` was tested, and the inhibition was 39.9% (active). For `O=[N+]([O-])c1ccc(NS(=O)(=O)c2ccccc2)c(Cl)c1`, the inhibition was 7.69%. `COc1cccc(N2CCN(CC(=O)N(C)Cc3ccc(F)cc3)CC2)c1` showed an inhibition of -2.54%. For `COc1ccc(Cn2cc(COC(=O)N(C)Cc3ccccc3)nn2)cc1`, the inhibition was 2.21%. Work on `O=C(NCc1ccc(Cl)cc1)C1CCCN(c2nc3ccccc3o2)C1` (stereo not given) yielded an inhibition of -2.98%. `CC1C(=O)N(Cc2cn(Cc3ccco3)nn2)CCS(=O)(=O)N1Cc1ccc(-c2cccc(CO)c2)cc1` (stereo not given) showed an inhibition of 1.97%. `COC(=O)c1cccc(Cn2ccc3ccc(-c4ccc5ccn(C(=O)c6ccccc6C)c5c4)cc32)c1` showed an inhibition of 1.28%. In the case of `O=S(=O)(Nc1ccc(O)c2ccccc12)c1ccc(OC(F)(F)F)cc1`, the inhibition is reported as 16.5% (active). `Cc1ccc(S(=O)(=O)N/N=C(\c2ccccc2)C2CC2)cc1` showed an inhibition of 0.27%.
